LDHA inh: blocks human lactate dehydrogenase A; P00338; purified LDHA, NADH/diaphorase-resazurin fluorescence; hits give low values; activity change, % (values are at about 110 or 230 µM); actives 0.15% (n = 480,000); AID 1347041; in the data active means activity change below about -30%; inconclusive means mostly about -25% to -30%;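 further: plate controls were DMSO wells for no effect and wells without enzyme for full effect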
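Enzyme activity of human lactate dehydrogenase 5 (2 nM; 0.06 mM NADH, 0.2 mM pyruvate, 5 min, RT) is measured via a resazurin/diaphorase fluorescence readout of residual NADH.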
mIDH1 inhibitor: blocks human mutant IDH1 R132H enzyme; Potency, µM (highest dose often 76.6 µM), for inactives: at the highest dose activity change, negative = inhibition, most hits filed as inhibitors; AID 602179; O75874; IDH1-R132H enzyme, NADPH consumption, diaphorase/resazurin fluorescence; actives 0.093% (n = 390,000); further: potency means the concentration at half of the fitted maximal effect; on the % scale 0 is the no-effect control and ±100 the full control effect; nearly all actives have a fitted effect of over 65% in size
Target sequence (O75874 whole entry R132H, stated change not applied): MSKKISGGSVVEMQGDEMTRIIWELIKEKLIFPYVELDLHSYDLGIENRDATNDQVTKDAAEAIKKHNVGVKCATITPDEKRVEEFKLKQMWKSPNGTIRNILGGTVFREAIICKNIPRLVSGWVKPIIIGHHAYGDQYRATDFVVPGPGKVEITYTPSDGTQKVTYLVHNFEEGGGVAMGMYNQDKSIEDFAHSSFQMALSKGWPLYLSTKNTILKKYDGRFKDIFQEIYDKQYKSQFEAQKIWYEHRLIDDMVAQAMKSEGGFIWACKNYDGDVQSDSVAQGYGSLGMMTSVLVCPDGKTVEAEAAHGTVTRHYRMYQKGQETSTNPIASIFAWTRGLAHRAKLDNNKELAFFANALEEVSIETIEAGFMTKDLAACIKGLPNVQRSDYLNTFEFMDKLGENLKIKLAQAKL
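IDH1-R132H (0.5 ug/mL dispensed) in pH 7.5 Tris buffer was preincubated 30 min with compound, then given a substrate mix of 0.016 mM NADPH and 2 mM alpha-KG for 80 min at room temperature; remaining NADPH was read by diaphorase/resazurin fluorescence.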
ATXN2 expr inh: inhibitors of ATXN2 expression. HEK-293 ATXN2-luciferase reporter, luminescence, 24 h. Potency, µM (highest dose often 57 µM), without a hit: at the top dose activity change, negative = inhibition, usual class: inhibitors. actives 0.72% (n = 360,000); further: potency means the concentration at half of the fitted maximal effect; on the % scale 0 is the no-effect control and ±100 the full control effect; nearly all actives have a fitted effect of over 55% in size
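qHTS (up to 57 uM final) was run with 24 h compound exposure of reporter cells at 37 °C. Each well was multiplexed: SteadyGlo luminescence measured ATXN2-luciferase expression after a fluorogenic Gly-Phe-AFC viability readout (25 uM final).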
HepG2 tox: HepG2 cytotoxicity, counter-screen for TGF-b inhibitors. HepG2 CAGA-GFP viability, ATP luminescence, 18 h. Potency, µM (titrated, usually from 46.1 µM), for inactives: at the top dose activity change, negative = cytotoxicity, most hits filed as cytotoxic. actives 0.76% (n = 410,000). AID 588856; further: potency means the concentration at half of the fitted maximal effect
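HepG2 CAGA-GFP cells (1000/well, DMEM with 1% FBS) received compound, then TGF-beta at 500 pg/mL final, and were incubated 18 hours at 37 degrees C. Viability was read by CellTiter-Glo luminescence. Media-only wells were set as complete cell-killing and DMSO as no toxicity.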
ATXN viability: reduces viability in counter-screen for ATXN expression inhibitors; S2 cells (HEK-293 line with an ATXN2-luciferase reporter) viability, CellTiter-Fluor protease fluorescence, 24 h; Potency, µM (highest dose often 56.7 µM), most hits filed as cytotoxic; actives 0.49% (n = 400,000); further: potency means the concentration at half of the fitted maximal effect; nearly all actives have a fitted effect of over 40% in size
TGFb SMAD3 inh: TGF-b pathway inhibition. HepG2 CAGA-GFP TGF-b/SMAD3 reporter, GFP fluorescence, 18 h; TGF-beta stimulated, 500 pg/mL final. actives 1.2% (n = 410,000). AID 588855. Potency, µM (series often up to 46.1 µM), inactives show top-dose activity, negative = inhibition, most hits filed as inhibitors; further: potency means the concentration at half of the fitted maximal effect; on the % scale 0 is the no-effect control and ±100 the full control effect; nearly all actives have a fitted effect of over 65% in size
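HEPG2 CAGA-GFP, 1000 cells/well; 2 h settle, 37 C; cpd via pin tool; TGF-b 500 pg/mL final; 18 h, 37 C; GFP imaging ex488/em500-530; %Activity normalised to -TGF-b and +DMSO controls; CRC fit, curve class.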
* marks the source's active call; other numbers are inactive results; i = inactive; ? = inconclusive; nt = not tested or not shown; [ ] = remark or other dose. This is a sample that favours compounds with a hit; in the whole collection about 2.2% have one here. Unless noted, the call rests on the fitted dose curve; in most records, active means well fitted curve in the direction sought with a large enough effect; inconclusive means small, poorly fitted or top-dose-only effect, or another doubt; inactive means no such curve, though single readings can be large; an effect the other way counts as inactive or inconclusive.

SMILES | LDHA inh | mIDH1 inhibitor | ATXN2 expr inh | HepG2 tox | ATXN viability | TGFb SMAD3 inh
OCCNc1c2ccccc2nc2c(F)c(F)c(F)c(F)c12 | 2 | 2% | 7.5µM* | 11% | nt | -25%
COc1ccc(CN2C(=O)CCC2(C)c2nnnn2-c2c(C)cccc2C)cc1 (centres undefined) | -4 | nt | 19% | nt | i | nt
CCOC(=O)/C(=C\c1cccnc1)C(=O)c1cc(C(C)=O)c(Nc2ccccc2)s1 | -3 | ? | 3.5µM* | -89% | 4.5µM* | 2.8µM*
CCCCCCCCCC[n+]1cccc2cc(Br)ccc21 | nt | nt | nt | -48% | nt | ?
O=C(N/N=C/c1ccc(O)c2ncccc12)c1cccc(Br)c1 | 16 | -8% | ? | -55% | ? | 13µM*
C/C(Cl)=C\Cn1c(O)c(N=NC(N)=S)c2ccccc21 | -1 | -1% | 24µM* | -29% | nt | ?
COc1cccc(CNS(=O)(=O)c2ccc3[nH]c4c(c3c2)CCCCC4)c1 | 4 | 3% | ? | 22µM* | ? | ?
Cc1cc(N2CCN(C)CC2)nc2ccc(NC(=O)c3ccc(C(C)(C)C)cc3)cc12 | 4 | -10% | ? | 13µM* | 16µM* | ?
CC1(C(=O)Nc2ccc3[nH]ncc3c2)CCN1C(=O)CC(c1ccccc1)c1ccccc1 (centres undefined) | 2 | nt | 7% | -25% | ? | 3%
O=C(Nc1ccccc1)c1nc[nH]c1C(=O)NCCN(CCNC(=O)c1[nH]cnc1C(=O)Nc1ccccc1)CCNC(=O)c1[nH]cnc1C(=O)Nc1ccccc1 | -1 | 1% | -2% | -19% | i | 20µM*
COc1cc(C2c3c(-c4cc(Cl)c(C)cc4O)n[nH]c3C(=O)N2CCO)ccc1O (centres undefined) | -5 | nt | nt | nt | nt | nt
C=CCOc1ccc(CNc2ccc(Oc3ccccc3)cc2)cc1OC | 6 | nt | nt | nt | nt | nt
O=C(NC(=S)Nc1ccc(Br)cc1)C1CCC1 | -2 | -6% | 33% | -10% | i | 0%
Cc1ccc(B(O)O)c2cccnc12 | 4 | nt | nt | nt | nt | nt
COc1ccccc1N(Cc1ccccc1)S(=O)(=O)c1cccc(C(=O)NC2CC(C)(C)NC(C)(C)C2)c1 | -2 | -2% | ? | 13µM* | ? | -15%
Cc1cc(=O)oc2cc(OCC(=O)Nc3ccc(Oc4ccccc4)cc3)ccc12 | 10 | nt | nt | nt | nt | nt
COc1cccc(NC(=O)N(C)C[C@@H]2Oc3cc(Br)ccc3S(=O)(=O)N([C@@H](C)CO)C[C@H]2C)c1 | -1 | 0% | 7% | 2% | i | 5%
COc1ccc(C=C(C(=O)c2ccccc2)C(=O)c2ccccc2)cc1 | 2 | nt | 75% | 11µM* | i | ?
O=C(Nc1cc(=O)[nH]c2ncnn12)c1ccccc1F | -2 | -2% | nt | 6% | i | 0%
O=C(O)Cc1ccc(N2C(=O)C(=O)/C(=C(/O)c3ccc(F)cc3)C2c2ccccc2Cl)cc1 (centres undefined) | 1 | nt | nt | nt | nt | nt
CCOC(=O)/C(=C\c1ccccc1)C(=O)c1cc(C(C)=O)c(Nc2ccccc2)s1 | 6 | 3% | 11µM* | 3.2µM* | 20µM* | -9%
CCCCCCCCCCCCCCCC[n+]1ccc(/C=C/c2c[nH]c3ccccc23)cc1 | nt | nt | nt | -95% | nt | 190%
COc1cc2c(cc1OC)-c1c(c(C(=O)NCCN3CCOCC3)nn1-c1ccc(F)cc1)C2 | 8 | nt | nt | nt | nt | nt
Cc1c(Cl)ccc(S(=O)(=O)NCCO)c1Cl | 9 | nt | nt | nt | nt | nt
CC(=O)Nc1ccc(S(=O)(=O)NCC(=O)OCC(=O)NNC(=O)c2ccccc2)cc1 | 0 | 8% | 3% | -3% | i | 23%
SMILES | LDHA inh | mIDH1 inhibitor | ATXN2 expr inh | HepG2 tox | ATXN viability | TGFb SMAD3 inh
CCOc1ccc(S(=O)(=O)NCC(c2cccs2)S(=O)(=O)c2ccc(C)cc2)cc1 (centres undefined) | 4 | 5% | nt | -36% | nt | 5µM*
NC1=NC[C@H](CC2CCCCC2)N1CCc1cc(C(F)(F)F)cc(C(F)(F)F)c1 | 3 | -1% | ? | 20µM* | ? | ?
CC(C)(C)c1ccc(-c2nc(-c3ccncc3)no2)cc1 | 2 | 5% | 7% | 10µM* | i | 16µM*
CC(O)(c1cccnc1)c1nc(-c2cc(F)cc(F)c2)cs1 (centres undefined) | 0 | nt | -12% | -12% | i | -6%
CN(C)CC(C)(C)CNc1nn2c(-c3ccccc3)nnc2cc1C1CCC1 | nt | nt | 0.77µM* | nt | nt | nt
Clc1ccccc1OCCCCN1CCNCC1 | -41* | 12% | -3% | 0% | ? | 9%
Clc1ccc(-n2nnnc2-c2cnc(-c3ccncc3)nc2-c2cccs2)cc1 | -2 | 5% | -11% | -30% | i | -17%
Cc1cccc2nc(-c3ccccn3)c(Nc3ccccc3)n12 | 0 | -11% | ? | -40% | ? | ?
Nc1ccc2nn(-c3ccccc3)nc2c1 | 20 | -2% | 27% | -23% | nt | -28%
Cc1ccc2c(c1)-c1onc(C(=O)N3CCN(c4cc(Cl)ccc4C)CC3)c1CO2 | -4 | -5% | 9% | -12% | i | 1%
COc1ccc(OC)c(C=NN=Cc2cc(OC)ccc2OC)c1 | -4 | -3% | nt | -21% | i | -12%
COC(=O)C(C)Oc1ccc2c(=O)c(-c3ccc4c(c3)OCCO4)coc2c1 (centres undefined) | -34* | nt | nt | nt | nt | nt
CCc1nc2ccc(C(=O)Nc3ccc4c(c3)OCC(=O)N4)cn2c1N(CC)CCOC | 2 | nt | 11% | -21% | i | -2%
COc1ccc2oc(C(=O)OCC(=O)NCCc3ccccc3)c(C)c2c1 | -1 | -1% | 0% | 9% | i | 5%
N#C/C(N=Nc1ccccc1O)=N\Nc1ccccc1O | 15 | 3%[38.3 µM] | ? | -67% | 16µM* | ?
COc1ccccc1NC(=O)CN1CCN(c2ccc(F)cc2)CC1 | -4 | -6% | -18% | -5% | i | -20%
Cc1cc(C)c(C(=O)N(CCN(C)C)CC2CCCN(Cc3ccccc3F)C2)o1 (centres undefined) | -4 | -2% | -6% | -4% | i | -1%

Compound activity: PubChem BioAssay, National Center for Advancing Translational Sciences (NCATS)
